Laboratory results published in PubChem BioAssay.
Active and inactive are the calls of the source.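 The calls were made as follows, unless noted: active = inhibition of the reporter signal at or above 50%; inactive = inhibition below 50%.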

What was measured:
[1] = inhibitors of TNFa-induced NFkB p65 translocation, primary screen, imaging, HUVEC, MLSMR starter and 10KST1 sets (AID 438;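 active = inhibition above 20% together with a positive visual image hit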;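 also: compound added about 3h40 before a 20 min TNFalpha stimulation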;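 as to inhibition: signal is the nuclear over cytoplasmic p65 intensity ratio per well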); settings: HUVEC TNFa-induced p65 nuclear translocation; cell count: measured here: nuclei count (cytotoxicity indicator), at 2.08 µM; inhibition: at 2 µM, stronger effect = higher value, 0% TNFa-plus-vehicle, 100% no-TNFa wells
[2] = inhibitors of mutant huntingtin aggregation, primary screen, imaging, exon1htt(103Q)mCFP cells, high-content imaging (AID 483;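 active = visual image review flags a hit and inhibition of aggregation exceeds 20%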;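 also: compound exposure lasted 3 days before fixation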;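 as to nuclei count: percent of the per-plate median nuclei count of sample wells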); settings: exon1htt(103Q)mCFP cell line, aggregate imaging, at 2 µM; inhibition of aggregation: stronger effect = higher value; nuclei count: measured here: cell count, toxicity
[3] = inhibitors of E-selectin induction by TNFa, primary screen, imaging, HUVEC, immunofluorescence, MLSMR starter and 10KST1 sets (AID 487;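 active = visually confirmed hit in the image check and inhibition above 20%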;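 as to inhibition: signal is fraction of cell area covered by stained E-selectin grains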;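 as to nuclei count: 100% = median nuclei count of all wells on the same plate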); settings: HUVEC TNFalpha-induced E-selectin immunofluorescence imaging, at 2 µM; inhibition: stronger effect = higher value; nuclei count: measured here: cell number, toxicity
[4] = target: Voltage-gated potassium channel subunit beta-2 (Rattus norvegicus) (UniProt P62483); assay: KvBeta enzyme negative modulators, primary screen, biochemical, NADPH fluorescence (AID 622;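 active = fluorescence slope higher than the sample average by over 3 SD, cut at about -0.22 in these data, passing the limit was not always enough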;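 also: slope of raw intensity against log time taken from 70 to 1610 s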); settings: recombinant KvBeta, 4-cyanobenzaldehyde reduction, at 10 µM, stronger effect = higher value
[5] = target: Voltage-gated potassium channel subunit beta-2 (Rattus norvegicus) (UniProt P62483); assay: KvBeta positive modulators, primary screen, biochemical, NADPH fluorescence (AID 623;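 active = NADPH fluorescence slope more negative than the mean of all samples by about 3 SD, 99.7% confidence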;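 also: fluorescence intensity change per second fitted from 20 to 320 s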); settings: Recombinant KvBeta, NADPH fluorescence decrease slope, 10 min; at 10 µM; stronger effect = lower value
[6] = target: Alpha-2C adrenergic receptor (Homo sapiens) (UniProt P18825); assay: modulators of alpha2C/GIRK thallium flux, primary screen, cell-based, HEK293 alpha2C/GIRK1/2 (AID 624;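 active = fluorescence slope after compound addition differing from the mean of all screened samples at 99.7% confidence, in either direction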;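 also: slope of fluorescence ratio to pre-addition baseline per second over 15 to 24 s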); settings: thallium flux BTC fluorescence, at 10 µM, actives lie on both sides
[7] = inhibitors of Sendai virus-induced IRF3 signaling, primary screen, TLR/RLR signaling modifier project, cell-based, Sendai virus stimulus, luciferase, 10K MLSCN set (AID 602276;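 active = inhibition at or above 50% at 10 µM; inactive = inhibition below 50%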;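 also: firefly luciferase from ISG56 promoter only with Renilla not read in this screen; 0% = Sendai virus plus DMSO and 100% = medium plus DMSO without virus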); settings: HEK293 RL24 IRF3 luciferase reporter, at 10 µM, stronger effect = higher value
[8] = inhibitors of poly I:C-induced TLR3 signaling, primary screen, cell-based, poly I:C stimulus, luciferase, 10K MLSCN set (AID 602277); settings: HEK293-TLR3 RL24 IRF3 luciferase reporter, at 10 µM, stronger effect = higher value

Chain of Alpha-2C adrenergic receptor (Homo sapiens) (P18825 whole entry, looked up): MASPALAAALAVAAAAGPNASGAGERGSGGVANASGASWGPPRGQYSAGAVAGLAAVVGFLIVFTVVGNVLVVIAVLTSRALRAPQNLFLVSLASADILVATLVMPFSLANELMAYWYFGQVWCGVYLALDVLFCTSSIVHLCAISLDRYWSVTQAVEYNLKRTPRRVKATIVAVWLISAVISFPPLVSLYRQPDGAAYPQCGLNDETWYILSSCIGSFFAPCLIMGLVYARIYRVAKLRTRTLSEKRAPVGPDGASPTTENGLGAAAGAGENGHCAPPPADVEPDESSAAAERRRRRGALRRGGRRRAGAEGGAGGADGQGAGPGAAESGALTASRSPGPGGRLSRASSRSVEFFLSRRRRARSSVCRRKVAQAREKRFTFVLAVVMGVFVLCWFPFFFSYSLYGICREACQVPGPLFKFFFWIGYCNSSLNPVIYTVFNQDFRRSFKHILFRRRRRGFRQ
Chain of Voltage-gated potassium channel subunit beta-2 (Rattus norvegicus) (P62483 whole entry, looked up): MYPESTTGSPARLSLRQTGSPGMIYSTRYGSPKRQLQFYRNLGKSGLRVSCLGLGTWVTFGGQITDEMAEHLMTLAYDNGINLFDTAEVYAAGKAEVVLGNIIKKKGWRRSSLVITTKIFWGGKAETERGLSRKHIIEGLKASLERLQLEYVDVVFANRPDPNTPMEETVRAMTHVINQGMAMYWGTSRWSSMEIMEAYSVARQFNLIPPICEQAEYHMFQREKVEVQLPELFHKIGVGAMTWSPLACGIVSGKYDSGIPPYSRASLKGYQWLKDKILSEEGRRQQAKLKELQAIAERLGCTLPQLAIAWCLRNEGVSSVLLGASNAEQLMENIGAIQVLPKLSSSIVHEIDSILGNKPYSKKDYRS

Row | SMILES | cell count [1] | inhibition [1] | inhibition of aggregation [2] | nuclei count [2] | inhibition [3] | nuclei count [3] | fluorescence slope [4] | NADPH fluorescence slope [5] | slope [6] | inhibition [7] | inhibition [8]
1 | CCOC(=O)c1ccc(COC(=O)c2cc3ccccc3oc2=O)o1 | 607 | -1.2% (inactive) | 1.7% (inactive) | 101% | -39.1% (inactive) | 96.9% | -0.48 (inactive) | 1.6e-06 (inactive) | 0.00426 (inactive) | -6.72% (inactive) | -32.7% (inactive)
2 | O=C(Cn1cnc2ccccc2c1=O)NCCC(=O)N1CCN(c2ccccc2)CC1 | 383 | -10.7% (inactive) | 8.8% (inactive) | 99.4% | 12.8% (inactive) | 95.3% | -0.405 (inactive) | -9.9e-05 (inactive) | 0.0056 (inactive) | 15.8% (inactive) | 23.6% (inactive)
3 | COc1ccc(N(CC(=O)Nc2cc(C)ccc2C)S(=O)(=O)c2c(C)nn(C)c2C)cc1 | 499 | -2.3% (inactive) | 30.5% (inactive) | 65.3% | -8.4% (inactive) | 101% | -0.603 (inactive) | -2.9e-05 (inactive) | 0.0057 (inactive) | -2.9% (inactive) | 21.3% (inactive)
4 | O=C(c1ccco1)N1CCN(c2cccc(Cl)c2)CC1 | 665 | -1.9% (inactive) | 5.4% (inactive) | 115% | 24.2% (inactive) | 91.6% | -0.507 (inactive) | -7.7e-05 (inactive) | 0.00406 (inactive) | -26.6% (inactive) | -76.9% (inactive)
5 | O=C(NCC1CCCO1)c1ccc(C(=O)NCC2CCCO2)cc1 (centres undefined) | 331 | 1.9% (inactive) | -3.7% (inactive) | 101% | 52.3% (inactive) | 94.3% | -0.332 (inactive) | -3.2e-05 (inactive) | 0.00518 (inactive) | 1.79% (inactive) | 4.03% (inactive)
6 | CCCCOC(=O)c1[nH]c2c(c1C)C(=O)CC(c1cc(OC)c(OC)c(OC)c1)C2 (centres undefined) | 546 | -1.7% (inactive) | 18.4% (inactive) | 79.6% | -7.4% (inactive) | 104% | -0.57 (inactive) | -2.8e-05 (inactive) | 0.00591 (inactive) | 7.86% (inactive) | -20.9% (inactive)
7 | O=C(c1ccco1)N1CCN(C(=O)C2CC(c3ccc(F)cc3)=NO2)CC1 (centres undefined) | 448 | -12.3% (inactive) | -13.2% (inactive) | 106% | -12.7% (inactive) | 112% | -0.622 (inactive) | 2.2e-07 (inactive) | 0.00657 (inactive) | 7.52% (inactive) | 13.1% (inactive)
8 | CCOc1cc(C(=O)Nc2ncccn2)cc(OCC)c1OCC | 280 | 6.6% (inactive) | 38% (active) | 103% | -193% (inactive) | 100% | -0.476 (inactive) | -2.8e-05 (inactive) | 0.0062 (inactive) | 8.28% (inactive) | 27.2% (inactive)
9 | Cc1cc(-n2c(C)cc(C(=O)CSc3nnnn3-c3ccc(Cl)cc3)c2C)no1 | 415 | 4.2% (inactive) | 2.2% (inactive) | 94% | -55.8% (inactive) | 109% | -0.403 (inactive) | -3.2e-05 (inactive) | 0.00589 (inactive) | 9.68% (inactive) | 13.2% (inactive)
10 | O=C(NC1CCN(Cc2nnnn2CCc2ccccc2)CC1)c1ccccc1F | 744 | 0% (inactive) | -8.8% (inactive) | 99.7% | -44.2% (inactive) | 116% | -0.295 (inactive) | -3.3e-06 (inactive) | 0.00487 (inactive) | 11.5% (inactive) | 27.2% (inactive)
11 | COCCNC(=O)c1cc(-c2cccs2)on1 | 793 | -4% (inactive) | -19.1% (inactive) | 116% | -46.8% (inactive) | 126% | -0.587 (inactive) | 6.5e-06 (inactive) | 0.00598 (inactive) | -27.2% (inactive) | -253% (inactive)
12 | Clc1ccc(-n2nnnc2Sc2ncnc3sccc23)cc1 | 530 | -9% (inactive) | -12.2% (inactive) | 107% | -12.2% (inactive) | 122% | -0.528 (inactive) | -4.1e-05 (inactive) | 0.00502 (inactive) | 5.22% (inactive) | 66.8% (active)
13 | Cc1cc(=O)n2nc(N3CCCC(C(=O)N4CCc5ccccc54)C3)sc2n1 (centres undefined) | 487 | -7.5% (inactive) | -1.6% (inactive) | 97% | -54.6% (inactive) | 103% | -0.324 (inactive) | -6.9e-05 (inactive) | 0.00401 (inactive) | 18.4% (inactive) | 37.1% (inactive)
14 | CCOC(=O)N1CCN(C(=O)c2cccn3c(=O)c4sccc4nc23)CC1 | 502 | 1.1% (inactive) | -5.5% (inactive) | 102% | -5.7% (inactive) | 114% | -0.0756 (inactive) | 1.5e-05 (inactive) | 0.00326 (inactive) | -8.79% (inactive) | -5.35% (inactive)
